# IP6K1 inhibitor – inhibitors of human IP6K1; 140,000 tested, 0.81% active; activity change, % (series mostly up to about 58 µM); AID 1645851; Q92551; IP6K1 kinase, ADP-Glo luminescence, 2 h; hits give low values; in the data active means activity change below about -25%; further: on the % scale 0 is the no-effect control and ±100 the full control effect
#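 ADP-Glo luminescence measures ADP made by human IP6K1 during a 2 h RT reaction with ATP/IP6 (mix at 1.3 mM/130 uM); top library doses 57.5 and 19.1 uM final.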
# KDM5B inhibitor – KDM5B demethylase inhibition. Q9UGL1. KDM5B demethylase, FDH-coupled NADH fluorescence (FDH is formaldehyde dehydrogenase). Potency, µM (doses to about 57.7 µM), actives largely listed as inhibitors. 220,000 tested, 2.6% active. AID 1347165; active means well fitted inhibition curve with a large enough effect; inconclusive means small, poorly fitted or top-dose-only effect; inactive means no such curve, though single readings can be large or run the other way; further: potency means the concentration at half of the fitted maximal effect; 0% is about no effect; nearly all actives have a fitted effect of over 70% in size
# Target sequence (Q9UGL1 whole entry, looked up): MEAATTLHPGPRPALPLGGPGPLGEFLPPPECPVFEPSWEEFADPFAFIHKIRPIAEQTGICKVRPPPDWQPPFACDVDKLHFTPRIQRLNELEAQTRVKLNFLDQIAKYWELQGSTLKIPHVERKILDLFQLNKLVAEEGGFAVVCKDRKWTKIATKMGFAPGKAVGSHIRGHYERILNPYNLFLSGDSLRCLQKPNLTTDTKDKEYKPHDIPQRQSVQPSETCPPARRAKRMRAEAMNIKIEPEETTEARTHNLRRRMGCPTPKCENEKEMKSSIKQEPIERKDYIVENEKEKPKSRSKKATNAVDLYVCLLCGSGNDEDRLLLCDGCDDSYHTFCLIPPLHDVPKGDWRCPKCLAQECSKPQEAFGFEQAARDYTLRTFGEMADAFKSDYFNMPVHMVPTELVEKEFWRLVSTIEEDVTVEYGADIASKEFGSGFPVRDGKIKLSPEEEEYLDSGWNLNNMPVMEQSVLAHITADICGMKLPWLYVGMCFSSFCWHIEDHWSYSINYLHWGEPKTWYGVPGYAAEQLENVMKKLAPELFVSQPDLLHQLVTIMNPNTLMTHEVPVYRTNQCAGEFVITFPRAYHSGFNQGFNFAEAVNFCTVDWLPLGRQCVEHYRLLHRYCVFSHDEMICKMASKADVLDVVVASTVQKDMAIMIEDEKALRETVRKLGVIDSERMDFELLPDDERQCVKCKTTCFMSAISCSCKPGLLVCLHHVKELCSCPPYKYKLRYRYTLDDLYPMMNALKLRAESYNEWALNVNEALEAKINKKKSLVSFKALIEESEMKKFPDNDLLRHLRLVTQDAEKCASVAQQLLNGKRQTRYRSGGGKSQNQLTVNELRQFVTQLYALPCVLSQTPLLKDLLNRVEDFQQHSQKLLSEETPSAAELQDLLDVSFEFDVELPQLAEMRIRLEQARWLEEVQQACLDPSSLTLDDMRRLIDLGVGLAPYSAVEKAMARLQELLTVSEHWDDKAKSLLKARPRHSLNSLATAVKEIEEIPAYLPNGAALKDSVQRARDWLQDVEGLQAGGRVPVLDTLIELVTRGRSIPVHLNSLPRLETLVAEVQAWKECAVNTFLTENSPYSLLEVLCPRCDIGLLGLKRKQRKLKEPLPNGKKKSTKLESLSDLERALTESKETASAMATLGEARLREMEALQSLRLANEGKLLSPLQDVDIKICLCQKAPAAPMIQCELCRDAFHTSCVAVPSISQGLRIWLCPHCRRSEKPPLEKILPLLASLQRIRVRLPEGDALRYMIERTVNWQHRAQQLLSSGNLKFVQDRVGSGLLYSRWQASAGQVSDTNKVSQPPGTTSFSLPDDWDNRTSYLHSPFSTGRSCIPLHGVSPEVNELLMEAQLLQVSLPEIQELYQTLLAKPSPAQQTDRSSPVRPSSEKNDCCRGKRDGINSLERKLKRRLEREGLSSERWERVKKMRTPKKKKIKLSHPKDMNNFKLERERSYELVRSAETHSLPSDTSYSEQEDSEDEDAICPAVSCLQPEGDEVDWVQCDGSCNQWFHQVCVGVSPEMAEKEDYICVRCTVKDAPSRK
#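 Here, H3K4me3 peptide (12.5 µM in substrate mix) is demethylated by KDM5BΔAP, 200 nM final, after 10 min compound exposure. Formaldehyde product is coupled through FDH (0.25 U/mL in mix) to NADH fluorescence; 30-min ΔRFU feeds dose-response curves.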
# Active calls of the source: *; i = inactive; ? = inconclusive; . = no result given. This is a sample that favours compounds with a hit; in the whole collection about 2.8% have one here.
SMILES,IP6K1 inhibitor,KDM5B inhibitor
O=C(NCc1ccc(Cl)cc1)c1ccnc2[nH]ccc12,4,28µM*
COCc1ccc2c(c1)c(OC(C)(C)C(=O)NC1CC1)nn2Cc1ccccc1,-4,35µM*
O=C(c1cc2ccccc2oc1=O)N1CCCC(C(F)(F)F)C1 (stereo unspecified),.,i
Cc1ccc(C(=O)N2CCC(OC3CCN(C)CC3)CC2)s1,11,i
COCc1ccc2c(c1)c(OC(C)(C)C(=O)NCC1CCOCC1)nn2CCC(C)C,5,35µM*
COc1ccc(CC(=O)N2CCCN(c3nc4ncccc4o3)CC2)cc1,2,i
COc1ccc(Br)cc1/C=C1\Oc2cc(OS(C)(=O)=O)ccc2C1=O,.,i
O=C(Cc1ccc(Cl)cc1)N1CCN(c2nnc3ccccn23)CC1,25,25µM*
CNC(=O)c1cc(-c2cnn(C)c2C)cc2c1OCCN2Cc1cccnc1,-18,35µM*
COc1ccc(N2C(=O)CN(Cc3ccccc3Cl)[C@H]3CS(=O)(=O)C[C@H]32)cc1,.,i
CCCNC(=O)CC1COc2ccc(C(=O)NCCOC)cc2N1C (stereo unspecified),17,28µM*
CC(C(=O)N(C)CC(=O)Nc1ccccc1C(F)(F)F)N1CCCCC1 (stereo unspecified),.,i
COc1ccc(CN2CCn3c(nnc3C3CCNCC3)C2)cc1,3,i
COc1ccc(CC(=O)N[C@@H]2CN(c3ccccn3)C[C@H]2CN(C)C)cc1OC,16,?
Oc1ccccc1CN1CCNc2cnc(Nc3ccccc3)cc2C1,-16,22µM*
CCOc1ccc(-c2ccnc(-c3ncccn3)n2)cc1C(=O)O,0,i
Cc1ccc(Cl)cc1NC(=O)N1CCN(C)c2ncccc21,-6,?
CN1Cc2cccn2CC1CNC(=O)Cc1cccc(F)c1 (stereo unspecified),-9,28µM*
O=C(NCCN1CCN(c2cccc(Cl)c2)CC1)c1nnc(Cc2ccc(F)cc2)o1,.,i
COCCNC(=O)c1ccc2nnc(-c3cncc(Cl)c3)n2c1,12,100µM*
COc1cccc(-c2cccc(CN3CCCC3C(=O)NC3CC3)c2)c1 (stereo unspecified),8,.
COc1cc(F)cc(-c2ncc3c(n2)OCCN(c2cccc(C(F)(F)F)c2)C3=O)c1,28,i
Nc1cccn2nc(C3CCC3)nc12,12,18µM*
O=C(c1ccc(Cl)s1)N1CCN(c2ncccn2)CC1,.,i
CN(CC(=O)Nc1ccc(F)cc1)C(=O)COc1ncnc2sccc12,.,i
SMILES,IP6K1 inhibitor,KDM5B inhibitor
CCCCCn1nc(C(=O)OCC(=O)Nc2cc(C)on2)c2ccccc2c1=O,.,i
CC(O)CCn1ccc2[nH]c(=O)c(C#N)cc2c1=O (stereo unspecified),-17,i
CCc1noc(-c2cccn3c(CNC(=O)c4cccc(F)c4)nnc23)n1,40,22µM*
CN(C)CCNC(=O)c1ccnc(-c2nnc3ccc(Nc4ccccc4)nn23)c1,-11,i
COCCNC(=O)c1cc(C2CC2)nc2c1c(C1CCNCC1)nn2C,-10,?
COCc1ccc(C(=O)NCC(C)c2ccccc2)cc1 (stereo unspecified),.,i
O=C(N[C@H]1CCN2C(=O)c3cc(/C=C/c4ccccc4)ccc3NC(=O)[C@H]12)c1cnccn1,1,?
C=CCNC(=O)N[C@H]1CO[C@H]2[C@@H]1OC[C@@H]2Nc1nccc(C(C)(C)C)n1,-7,i
COc1ccc(-c2nc(N3CCOCC3)cc3c2CN(Cc2ccccc2)C3=O)cc1,13,i
O=C(NC1CCCCC1)O[C@@H]1CO[C@H]2[C@@H]1OC[C@@H]2Nc1nccc(-c2cccs2)n1,-2,32µM*
O=C(O)c1ccnc(-c2ccnc(NCCCN3CCCC3=O)n2)c1,17,?
CCc1nc(N2CCOCC2)ncc1C(=O)O,-21,25µM*
Cn1ncc2c(C(=O)NCc3ccc(F)cc3)cc(-c3ccccc3)nc21,1,.
COc1ccc2c(c1)CCN=C2C[C@H]1CN(C(=O)CC(C)(C)C)CC[C@H]1CC(=O)O,17,28µM*
Cc1ccc(-c2ccc3nnc(CNC(=O)c4ccc(F)c(F)c4)n3n2)cc1C,6,32µM*
Cc1noc2c(-c3cccnc3NCCCn3ccnc3)cc(-c3ccccc3)nc12,-13,35µM*
O=C(Cn1cccc1-c1nc(-c2ccc(F)cc2)no1)Nc1cccc(Cl)c1,17,i
COc1cccc(-c2cn3cc(C(=O)N4CCCCC4)nc3s2)c1,-2,.
Cc1cc2c(cc1C)CSC(c1c(O)ccc3cc(Br)ccc13)SC2,.,i
O=C(c1ccc2nc(-c3ccc(F)cc3)cn2c1)N1C[C@@H]2CCCN[C@@H]2C1,-7,28µM*
COc1ccccc1-c1cccc(CN2CCCC(C(=O)NCc3cccc(Cl)c3)C2)c1 (stereo unspecified),7,.
COc1ccccc1-c1ccnc(-c2nnc(C)n2C2CCCCC2)c1,-5,?
CCc1noc(C(C)N2CCC(c3nc4ccccc4o3)CC2)n1 (stereo unspecified),.,i
CC(C)c1ccc(NC(=O)CSc2nc3ncccc3[nH]2)cc1,.,i
O=C(c1ccc(Cl)cc1)N1CC2(CCN(CC3CCCC3)C2)OCc2ccccc21 (stereo unspecified),-1,i
SMILES,IP6K1 inhibitor,KDM5B inhibitor
CO[C@H]1C[C@@H](O)C12CCN(C(=O)CCc1ccc(-c3cccs3)o1)CC2,-12,14µM*
CC1=C[C@@H](CNS(=O)(=O)Cc2ccccc2)[C@H](C(C)C)C[C@H]1CC(=O)N1CCN(C)CC1,2,?
O=[S+]([O-])(NCC1CN(Cc2cccc(Cl)c2)CC12CN(c1ccccc1)C2)c1ccccc1 (stereo unspecified),7,?
CC1(C)CC(NC(=S)NC2CC3CCC2C3)CC(C)(C)N1 (stereo unspecified),.,i
O=C(NOCC(O)CO)c1ccc(F)c(F)c1Nc1ccc(I)cc1F (stereo unspecified),-5,.
CCCCCCNC(=O)Cc1csc2nc(C)c(-c3cc(C)n(-c4cccc(C)c4)n3)c(=O)n12,0,?
CC(C)OCc1ccccc1CNS(=O)(=O)c1ccc(Cl)cc1C(F)(F)F,.,i
O=C(Nc1ccnn1C1CCN(Cc2ccc(-c3ccccc3)cc2)CC1)C1CC1,-1,i
O=C1Nc2ccccc2CN(CC2CC2)C12CCNC2 (stereo unspecified),10,i
O=C(COc1ccc(Cl)cc1)Nc1ccc2oc(-c3ccccc3)nc2c1,.,i
CCc1ccc(OCC(O)Cn2c(NCCc3ccccc3)nc3c2c(=O)[nH]c(=O)n3C)cc1 (stereo unspecified),.,i
COc1ccccc1-c1[nH]nc2ncc(C(=O)Nc3cc(C)nn3C)nc12,24,i
Cn1ccc2c(C(=O)NCc3cccnc3)nc(-c3cccc(O)c3)cc21,8,40µM*
Cc1ccc(-c2nnc3ccc(N4CCCC4)nn23)nc1,-11,i
CC1(C)CC(=O)C2=C(C1)OC(N)=C(C#N)C2c1ccc(-c2ccccc2Cl)o1 (stereo unspecified),.,i

# Source: PubChem BioAssay (National Center for Advancing Translational Sciences (NCATS))
